Laboratory results reported in the supplement of paper PMC5641865, “A screen for kinase inhibitors identifies antimicrobial imidazopyridine aminofurazans as specific inhibitors of the Listeria monocytogenes PASTA kinase PrkA” (The Journal of Biological Chemistry, 2017).
± gives the standard deviation of the averaged measurements.

Test system: Listeria monocytogenes 10403S
Assay: growth inhibition relative to ceftriaxone-alone control; higher = stronger potentiation of ceftriaxone growth inhibition
Settings: 10 µM; ceftriaxone 1 ug/ml; 12 h
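Further: End-point A600 read in BHI broth at 37 °C with 2% DMSO, inhibition computed as (1 − OD with compound plus ceftriaxone ÷ OD with ceftriaxone only) × 100.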

Compound	growth inhibition [%]
CNC(=O)Oc1cc(C)c(/C=C/c2cncc(C(=O)NC)c2)c(C)c1	3.06 ± 7
COC[C@H]1OC(=O)c2coc3c2[C@@]1(C)C1=C(C3=O)[C@@H]2CCC(=O)[C@@]2(C)C[C@H]1OC(C)=O [Wortmannin]	2.26 ± 1.5
Cc1ccccc1-n1c(Cn2ncc3c(N)ncnc32)nc2cccc(C)c2c1=O	15.4 ± 13
CC(C)(C)c1cc(C=C(C#N)C#N)cc(Br)c1O	103 ± 6.1
O=c1[nH]c2ccc(Cl)cc2c(N[C@@H]2CN3CCC2CC3)c1-c1nc2ccccc2[nH]1	96.1 ± 3.4
CN[C@@H]1C[C@H]2O[C@@](C)([C@@H]1OC)n1c3ccccc3c3c4c(c5c6ccccc6n2c5c31)C(=O)NC4 [Staurosporine]	102 ± 5
CCN1CCN(C(=O)Cc2ccc(Nc3ncc(F)c(Nc4ccc(C(=O)Nc5ccccc5Cl)cc4)n3)cc2)CC1 [Aurora A Inhibitor I]	7.11 ± 13
Cn1cc(C2=C(c3cn(C4CCN(Cc5ccccn5)CC4)c4ccccc34)C(=O)NC2=O)c2ccccc21	40.6 ± 17
Cc1ccccc1-n1c(Cn2cnc3c(N)ncnc32)nc2cccc(C)c2c1=O	-7.86 ± 4.1
